Experimental data: PubChem BioAssay (NCATS)
Values joined by “and” are separate entries in the source; they are usually repeats but may differ in a detail not shown here. Equal entries are not always repeated. Inconclusive results are not listed. Active and inactive are the calls of the source. Unless noted, the call rests on the fitted dose curve; in most records, active means well fitted curve in the direction sought with a large enough effect; inconclusive means small, poorly fitted or top-dose-only effect, or another doubt; inactive means no such curve, though single readings can be large; an effect the other way counts as inactive or inconclusive.

Legend:
[1] = qHTS assay for small molecule disruptors of the mitochondrial membrane potential - 1 hr assay (AID 651754; calls by dose curve; further: on the % scale 0 is the no-effect control and ±100 the full control effect; nearly all actives have a fitted effect of over 35% in size)
How it was run: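 Loss of mitochondrial potential shifts the cationic dye from red mitochondrial aggregates to green cytoplasmic monomers. Cells (HepG2) are treated with compound for 1 hr before a 30 min dye incubation at 37C.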

[2] = qHTS assay for small molecule disruptors of the mitochondrial membrane potential - 5 hr assay (AID 651755; calls by dose curve; further: on the % scale 0 is the no-effect control and ±100 the full control effect; nearly all actives have a fitted effect of over 40% in size)
How it was run: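 Membrane-potential dye readout: red aggregate (540 ex/590 em) versus green monomer (490 ex/535 em) fluorescence after 30 min dye loading, following 5 hr compound exposure at 37C of overnight-plated HepG2 cells.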

[3] = qHTS assay for environmental chemicals that activate the Aryl hydrocarbon Receptor (AhR) signaling pathway (AID 651777); settings: 1A2-DRE human hepatoma cells, luciferase, 24 h; activation: stronger effect = higher value; further: % of control where 0% means no effect; nearly all actives have a fitted effect of over 15% in size
How it was run: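 Following a 24 hr incubation with test chemicals at 37 C and 5% CO2, 1A2-DRE human hepatoma cells received One-Glo reagent; after 30 min at room temperature, luciferase output reflected CYP1A2 induction via AhR.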

[4] = target: Peroxisome proliferator-activated receptor alpha (Homo sapiens) (UniProt Q07869); assay: qHTS assay for small molecule agonists of the peroxisome proliferator-activated receptor alpha (PPARalpha) signaling pathway (AID 651778); settings: PathHunter PPARalpha complementation, chemiluminescence, 6 h; stronger effect = higher value; further: % of control where 0% means no effect
How it was run: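 Chemiluminescence from complemented enzyme reported PPARalpha activation in cells after 6 hr of compound treatment at 37 C. The detection reagent was incubated for 60 min at room temperature, and compounds were scored as agonists.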

[5] = target: Nuclear receptor ROR-gamma (Homo sapiens) (UniProt P51449); assay: qHTS assay for small molecule antagonists of the retinoid-related orphan receptor gamma (ROR-gamma) signaling pathway (AID 651802);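 further: CHO cells with doxycycline-induced ROR-gamma expression; series mostly up to about 92 µM; on the % scale 0 is the no-effect control and ±100 the full control effect; nearly all actives have a fitted effect of over 60% in size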
How it was run: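 Steps: cells dispensed; compound or DMSO transferred by pin tool; doxycycline added to induce the ROR response element-driven luciferase; plates held 16hr at 37C; ONE-Glo added and luminescence measured.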

[6] = qHTS assay for small molecule agonists of the antioxidant response element (ARE) signaling pathway measured by Nrf2-dependant transcriptional activity (AID 720636; active means well fitted curve in the direction sought with a large enough effect in the repeat runs; an effect the other way counts as inactive or inconclusive;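 further: HepG2 cells with an ARE-driven luciferase reporter; % of control where 0% means no effect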)
How it was run: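 ONE-Glo luminescence, read 30 min after reagent addition at room temperature, reflected ARE reporter activity in HepG2 cells that had been incubated with compound for 16 hr at 37 C in 1% dialyzed FBS.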

[7] = qHTS assay for small molecule antagonists of the retinoid-related orphan receptor gamma (ROR-gamma) signaling pathway - cell viability counter screen (AID 720652; active means well fitted curve in the direction sought with a large enough effect in the repeat runs; an effect the other way counts as inactive or inconclusive;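 further: CHO reporter cells with doxycycline-induced ROR-gamma expression; series mostly up to about 92 µM; compound exposure lasted 16 hr before ATP read; on the % scale 0 is the no-effect control and ±100 the full control effect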)
How it was run: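 Steps: seed CHO cells bearing TET-inducible ROR and ROR response element-luciferase; rest 5 hr at 37 C; add compound, then doxycycline; incubate 16 hr; add CellTiter-Glo and read luminescence as ATP-based viability.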

[8] = qHTS assay for small molecule agonists of the antioxidant response element (ARE) signaling pathway measured by Nrf2-dependant transcriptional activity - cell viability counter screen (AID 720653; active means well fitted curve in the direction sought with a large enough effect in the repeat runs; an effect the other way counts as inactive or inconclusive; further: potency means the concentration at half of the fitted maximal effect; on max response: on the % scale 0 is the no-effect control and ±100 the full control effect); settings: ARE-bla HepG2 viability, CellTiter-Glo ATP luminescence, 16 h; max response: stronger effect = lower value
How it was run: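 Cytotoxicity counter screen: intracellular ATP quantified by CellTiter-Glo luminescence in the same ARE-bla HepG2 plates, after 16 h compound exposure and a 2 h beta-lactamase substrate step.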

[9] = qHTS assay for cell viability of HEK293 cells (AID 743288); settings: ATP luminescence (CellTiter-Glo), 18 h; max response: stronger effect = lower value; further: nearly all actives have a fitted effect of over 50% in size; further: potency means the concentration at half of the fitted maximal effect; on max response: on the % scale 0 is the no-effect control and ±100 the full control effect
How it was run: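 Steps: plate 2,000 parental HEK293 cells per well; incubate ≥5 h, 37 C; add compounds in DMSO; incubate 18 h, 37 C; add CellTiter-Glo; wait 30 min at room temperature; read luminescence.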

[10] = qHTS Assay for Identifying Gametocytocidal Compounds (AID 743244); further: potency means the concentration at half of the fitted maximal effect;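 on max response: on the % scale 0 is the no-effect control and ±100 the full control effect; actives lower the fluorescent signal which means gametocytes are killed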; settings: P. falciparum 3D7 stage III-V gametocytes, alamarBlue, 72 h; max response: stronger effect = lower value
How it was run: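 Late gametocytes (III–V), P. falciparum 3D7; 72 h drug, then 24 h alamarBlue; resazurin reduction read by fluorescence.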

[11] = target: Arylsulfatase A (Homo sapiens) (UniProt P15289); assay: qHTS screen for enhancers of Arylsulfatase A (ASA1): LOPAC Validation Assay (AID 720538); further: potency means the concentration at half of the fitted maximal effect
How it was run: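 SV40-transformed fibroblasts from an MLD patient (ASA-I179S) were treated with compound for 48 h at 37 C. They were then lysed with 0.5 mM pNCS substrate (final) for 14 h at room temperature and stopped with NaOH; signal read by fluorescence (Ex 525/Em 598 nm), with increase denoting enhanced activity.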

[12] = qHTS for compounds that reverse cellular toxicity of Amyloid beta (A-beta) peptide in yeast: LOPAC Validation Assay (AID 720559);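 further: plate controls were DMSO for no effect and equimolar ferric chloride plus clioquinol rescue for full effect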
How it was run: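 Yeast expressing toxic A-beta grown with pinned compounds at 30 C for 48 hr. Growth measured as absorbance at 600 nm; data normalized to DMSO and to an equimolar FeCl3/clioquinol mixture as positive control.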

[13] = qHTS for Activators of Parkin Expression: LOPAC Validation Assay (NLuc Reporter) (AID 720572)
How it was run: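 Compound effects on Parkin promoter activity were measured as NanoLuc luminescence after 24 h at 37 C. The neuronal reporter line also carried FLuc, which was read first. LOPAC compounds were tested at 7 concentrations, with normalization to DMSO (0%) and positive control (100%).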

[14] = qHTS for Activators of Parkin Expression: LOPAC Validation Assay (FLuc Reporter) (AID 720573)
How it was run: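 Neuronal cell line stably expressing FLuc/NLuc coincidence reporter under the Parkin promoter, 1,500 cells/well, dosed 24 h after seeding in 7-point series for 24 h at 37 C. FLuc luminescence read; normalized to DMSO and positive control (100%).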

[15] = target: T1, Hexokinase-4 (Homo sapiens) + Glucokinase regulatory protein (Homo sapiens) (UniProt P35557+Q14397); assay: qHTS assay for inhibitors of recombinant human GCK-GKRP interaction: Diaphorase-coupled assay (AID 743205)
How it was run: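 Compounds pre-incubated 20 min with substrate, then 10 nM GST-GCK with 10 nM FLAG-GKRP added. GCK activity coupled via G6PDH and diaphorase to resorufin (5 mM glucose, 0.4 mM ATP, 0.15 mM NADP+, pH 7.6), read kinetically over 30 minutes at Ex 525/Em 590 nm.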

[16] = target: T1, Hexokinase-4 (Homo sapiens) + Glucokinase regulatory protein (Homo sapiens); assay: qHTS assay for inhibitors of recombinant human GCK-GKRP interaction: ADP-Glo assay (AID 743206);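 further: plate controls were DMSO plus enzyme for no effect and no enzyme for full effect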
How it was run: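 Pin-transferred compounds meet a 15 nM GST-GCK/15 nM FLAG-GKRP/2 uM S6P mix (dispense concentrations). ATP is then added to 0.4 mM final with 5 mM glucose, and the reaction runs 60 min at room temperature. ADP is quantified luminescently.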

[17] = target: T1, Hexokinase-4 (Homo sapiens) + Glucokinase regulatory protein (Homo sapiens); assay: qHTS assay for inhibitors of recombinant human GCK-GKRP interaction: HTRF assay (AID 743207);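 further: 0% = DMSO with GCK present and -100% = DMSO wells lacking GCK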
How it was run: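 HTRF binding of 5 nM GST-GCK and 5 nM FLAG-GKRP with 2 uM S6P in pH 7.1 Hepes buffer (MgCl2, KCl, DTT, Tween 20, BSA). Anti-FLAG XL665 and anti-GST donor added, 60 min at room temperature; 665/615 nm read, normalized to with- and without-GCK controls.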

T1 sequence (P35557 whole entry, looked up): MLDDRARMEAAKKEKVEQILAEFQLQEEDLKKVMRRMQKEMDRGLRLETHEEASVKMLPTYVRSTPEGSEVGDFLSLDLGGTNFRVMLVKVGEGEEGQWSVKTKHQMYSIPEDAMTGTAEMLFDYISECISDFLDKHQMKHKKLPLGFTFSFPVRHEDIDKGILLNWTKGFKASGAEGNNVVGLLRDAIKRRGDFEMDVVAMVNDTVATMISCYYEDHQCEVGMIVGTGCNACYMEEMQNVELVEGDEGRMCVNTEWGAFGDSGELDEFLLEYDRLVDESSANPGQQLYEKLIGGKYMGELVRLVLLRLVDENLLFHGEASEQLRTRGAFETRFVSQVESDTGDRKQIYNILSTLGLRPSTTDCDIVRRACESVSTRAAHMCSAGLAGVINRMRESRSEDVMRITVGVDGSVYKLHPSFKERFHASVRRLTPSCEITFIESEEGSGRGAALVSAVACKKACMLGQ
T1 sequence (Q14397 whole entry, looked up): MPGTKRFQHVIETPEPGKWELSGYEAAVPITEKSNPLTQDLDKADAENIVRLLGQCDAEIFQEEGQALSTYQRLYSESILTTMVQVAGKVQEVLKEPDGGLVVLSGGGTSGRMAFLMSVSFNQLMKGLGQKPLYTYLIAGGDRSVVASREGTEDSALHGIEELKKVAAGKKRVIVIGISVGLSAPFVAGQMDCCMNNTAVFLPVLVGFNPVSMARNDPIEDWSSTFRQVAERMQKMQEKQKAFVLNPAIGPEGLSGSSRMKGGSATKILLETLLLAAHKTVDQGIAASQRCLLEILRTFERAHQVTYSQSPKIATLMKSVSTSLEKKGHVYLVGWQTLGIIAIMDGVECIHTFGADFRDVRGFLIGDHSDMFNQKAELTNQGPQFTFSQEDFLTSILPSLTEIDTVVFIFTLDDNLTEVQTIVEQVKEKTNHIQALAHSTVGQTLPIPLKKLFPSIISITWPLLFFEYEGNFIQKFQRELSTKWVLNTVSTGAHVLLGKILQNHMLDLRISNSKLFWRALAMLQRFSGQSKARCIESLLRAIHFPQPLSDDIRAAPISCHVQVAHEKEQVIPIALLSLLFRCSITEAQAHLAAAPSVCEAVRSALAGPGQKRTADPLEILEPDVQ
Arylsulfatase A (Homo sapiens), sequence (P15289 whole entry, looked up): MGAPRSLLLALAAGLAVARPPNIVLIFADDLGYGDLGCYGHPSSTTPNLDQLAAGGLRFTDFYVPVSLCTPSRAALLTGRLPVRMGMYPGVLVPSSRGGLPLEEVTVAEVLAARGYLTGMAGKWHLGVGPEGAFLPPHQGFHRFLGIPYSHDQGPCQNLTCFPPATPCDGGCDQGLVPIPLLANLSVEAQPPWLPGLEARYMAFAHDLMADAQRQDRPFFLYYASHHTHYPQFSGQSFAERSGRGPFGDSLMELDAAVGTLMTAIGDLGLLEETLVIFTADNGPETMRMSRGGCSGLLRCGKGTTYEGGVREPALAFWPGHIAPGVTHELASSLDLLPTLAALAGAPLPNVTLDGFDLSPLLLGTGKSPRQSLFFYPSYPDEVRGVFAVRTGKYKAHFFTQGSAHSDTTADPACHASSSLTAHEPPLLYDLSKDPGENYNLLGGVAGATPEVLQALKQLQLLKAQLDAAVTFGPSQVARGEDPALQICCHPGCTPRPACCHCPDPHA
Peroxisome proliferator-activated receptor alpha (Homo sapiens), sequence (Q07869 whole entry, looked up): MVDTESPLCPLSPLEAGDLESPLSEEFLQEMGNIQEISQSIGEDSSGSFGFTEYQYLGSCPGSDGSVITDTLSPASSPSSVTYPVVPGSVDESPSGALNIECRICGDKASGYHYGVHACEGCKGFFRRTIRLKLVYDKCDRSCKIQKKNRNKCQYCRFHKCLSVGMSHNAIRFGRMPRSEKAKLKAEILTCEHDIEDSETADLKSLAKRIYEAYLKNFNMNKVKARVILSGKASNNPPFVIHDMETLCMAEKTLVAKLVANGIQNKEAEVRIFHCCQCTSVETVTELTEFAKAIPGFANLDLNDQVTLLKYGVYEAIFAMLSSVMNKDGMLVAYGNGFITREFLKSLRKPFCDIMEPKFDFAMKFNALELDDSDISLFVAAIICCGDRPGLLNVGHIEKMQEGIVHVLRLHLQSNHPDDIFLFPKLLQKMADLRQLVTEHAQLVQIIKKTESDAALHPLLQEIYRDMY
Nuclear receptor ROR-gamma (Homo sapiens), sequence (P51449 whole entry, looked up): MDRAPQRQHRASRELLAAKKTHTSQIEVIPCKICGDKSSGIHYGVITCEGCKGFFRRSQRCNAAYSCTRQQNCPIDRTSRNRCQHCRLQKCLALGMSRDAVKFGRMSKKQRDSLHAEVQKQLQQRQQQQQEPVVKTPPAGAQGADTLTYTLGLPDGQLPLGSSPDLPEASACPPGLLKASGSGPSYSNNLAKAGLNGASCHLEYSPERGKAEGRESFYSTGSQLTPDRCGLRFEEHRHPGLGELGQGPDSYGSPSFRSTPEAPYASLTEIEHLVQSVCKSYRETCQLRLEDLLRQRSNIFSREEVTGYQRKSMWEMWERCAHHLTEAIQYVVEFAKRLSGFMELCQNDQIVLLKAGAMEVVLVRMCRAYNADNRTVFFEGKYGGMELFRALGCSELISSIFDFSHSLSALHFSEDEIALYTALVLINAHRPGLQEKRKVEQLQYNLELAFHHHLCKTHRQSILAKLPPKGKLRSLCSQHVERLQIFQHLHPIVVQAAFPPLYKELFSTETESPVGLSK

O=CC=O
inactive: Potency [1] | Potency [2] | activation [3] -1.42% | max response [4] -5.03% | Potency [5] | Potency [6] | Potency [7] | max response [8] 0.354% | max response [9] -6.19%

C[CH2][Hg][S]c1ccccc1C(=O)O
active: Potency [8] 44.7 µM | Potency [10] 1.41 µM | Potency [9] 50.1 µM
inactive: activation [3] -11.2% | max response [4] -9.74%

CC1OC1P(=O)(O)O (stereo not given)
inactive: Potency [11]

CC[C@H](C)[C@H]1O[C@]2(C=C[C@@H]1C)C[C@@H]1C[C@@H](C/C=C(\C)[C@@H](O[C@H]3C[C@H](OC)[C@@H](O[C@H]4C[C@H](OC)[C@@H](O)[C@H](C)O4)[C@H](C)O3)[C@@H](C)/C=C/C=C3\CO[C@@H]4[C@H](O)C(C)=C[C@@H](C(=O)O1)[C@]34O)O2
active: Potency [8] 39.8 µM
inactive: activation [3] -12.2% | max response [4] 7.18% | Potency [6] | max response [10] -7.27%

NCCc1ccc(S(=O)(=O)F)cc1
inactive: Potency [11] | outcome [12] | Potency [13] | outcome [14] | Potency [15] | outcome [16] | outcome [17]

CCCSP(=O)(OCC)SCCC
inactive: activation [3] -2.38% | max response [4] 0.388% | Potency [6] | max response [8] -15.9% | max response [10] -10.7% | max response [9] -0.31%

CCOC(=O)c1ncn2c1[C@@H]1CCCN1C(=O)c1cc(OC)ccc1-2
inactive: Potency [11] | outcome [12] | Potency [13] | outcome [14] | Potency [15] | outcome [16] | outcome [17]

O=[N+]([O-])c1cc(O)c(O)c([N+](=O)[O-])c1
active: Potency [11] 19 µM
inactive: outcome [12] | Potency [13] | outcome [14] | Potency [15] | outcome [16] | outcome [17]

C[N+]1(C)CCOC(O)(c2ccc(-c3ccc(C4(O)C[N+](C)(C)CCO4)cc3)cc2)C1 (stereo not given)
inactive: Potency [11] | outcome [12] | Potency [13] | outcome [14] | Potency [15] | outcome [16] | outcome [17] | max response [10] 5.92%

CC(C)(C)c1o[nH]c(=O)c1CC(N)C(=O)O (stereo not given)
inactive: Potency [11] | outcome [12] | Potency [13] | outcome [14] | Potency [15] | outcome [16] | outcome [17] | max response [10] 2.4%

OC1CCCCC1N1CCC(c2ccccc2)CC1 (stereo not given)
inactive: Potency [11] | outcome [12] | Potency [13] | outcome [14] | Potency [15] | outcome [16] | outcome [17] | max response [10] 6.56%

NC(CCCCCP(=O)(O)O)C(=O)O (stereo not given)
inactive: Potency [11] | outcome [12] | Potency [13] | outcome [14] | Potency [15] | outcome [16] | outcome [17] | max response [10] -2.34%

C=CCN(C1=NCCN1)c1c(Cl)cccc1Cl
inactive: Potency [11] | outcome [12] | Potency [13] | outcome [14] | Potency [15] | outcome [16] | outcome [17] | max response [10] -1.3% and 35.7%

CNc1ccc2oc(C[C@H]3O[C@@]4(CC[C@H]3C)O[C@H]([C@H](C)C(=O)c3ccc[nH]3)[C@H](C)C[C@H]4C)nc2c1C(=O)O
active: Potency [10] 2.35 µM
inactive: Potency [11] | outcome [12] | Potency [13] | outcome [14] | Potency [15] | outcome [16] | outcome [17]

C[C@H](N)CN1CCc2ccc(Br)cc21
inactive: Potency [11] | outcome [12] | Potency [13] | outcome [14] | Potency [15] | outcome [16] | outcome [17]

CCCn1c(=O)c2[nH]c(C3CCCC3)nc2n(CCCOC(=O)c2ccc(S(=O)(=O)F)cc2)c1=O
inactive: Potency [11] | outcome [12] | Potency [13] | outcome [14] | Potency [15] | outcome [16] | outcome [17] | max response [10] 11.9%
